# From ChEMBL document CHEMBL2218924, “A broad activity screen in support of a chemogenomic map for kinase signalling research and drug discovery” (Biochem J, 2013)
# Experiments:
# [1] = molecular target: T1, Ephrin type-A receptor 3 (Homo sapiens) (UniProt P29320); settings: at 10 µM
# T1 sequence (whole entry): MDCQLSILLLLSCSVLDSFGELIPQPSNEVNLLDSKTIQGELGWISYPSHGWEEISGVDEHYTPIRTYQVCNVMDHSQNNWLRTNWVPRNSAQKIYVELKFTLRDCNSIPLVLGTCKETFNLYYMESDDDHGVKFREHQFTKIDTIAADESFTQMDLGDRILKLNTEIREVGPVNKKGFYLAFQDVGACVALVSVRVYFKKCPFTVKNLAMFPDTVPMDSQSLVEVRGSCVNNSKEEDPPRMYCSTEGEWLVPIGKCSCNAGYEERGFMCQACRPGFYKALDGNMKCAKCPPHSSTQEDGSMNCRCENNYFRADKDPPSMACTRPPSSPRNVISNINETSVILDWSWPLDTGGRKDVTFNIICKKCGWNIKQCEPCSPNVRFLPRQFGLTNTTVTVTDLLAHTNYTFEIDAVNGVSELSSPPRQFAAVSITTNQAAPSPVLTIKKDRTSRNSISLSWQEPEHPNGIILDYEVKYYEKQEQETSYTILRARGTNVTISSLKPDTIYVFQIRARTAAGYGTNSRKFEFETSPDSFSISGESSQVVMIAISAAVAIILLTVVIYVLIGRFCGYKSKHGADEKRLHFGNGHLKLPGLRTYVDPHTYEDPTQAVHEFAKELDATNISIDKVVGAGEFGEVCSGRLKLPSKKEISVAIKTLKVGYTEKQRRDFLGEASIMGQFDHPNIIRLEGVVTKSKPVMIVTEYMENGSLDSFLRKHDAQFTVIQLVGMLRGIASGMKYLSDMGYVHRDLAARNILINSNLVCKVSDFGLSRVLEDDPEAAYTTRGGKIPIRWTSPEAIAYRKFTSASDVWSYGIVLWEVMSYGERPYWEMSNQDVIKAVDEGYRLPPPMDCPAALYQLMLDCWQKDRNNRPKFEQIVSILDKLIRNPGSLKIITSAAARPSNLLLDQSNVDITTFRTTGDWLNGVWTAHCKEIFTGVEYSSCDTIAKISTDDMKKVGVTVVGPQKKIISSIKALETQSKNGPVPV
# [2] = molecular target: Ephrin type-A receptor 7 (Homo sapiens) (UniProt Q15375); settings: at 1 µM
# Sequence of Ephrin type-A receptor 7 (Homo sapiens) (Q15375 28-998 limits assumed): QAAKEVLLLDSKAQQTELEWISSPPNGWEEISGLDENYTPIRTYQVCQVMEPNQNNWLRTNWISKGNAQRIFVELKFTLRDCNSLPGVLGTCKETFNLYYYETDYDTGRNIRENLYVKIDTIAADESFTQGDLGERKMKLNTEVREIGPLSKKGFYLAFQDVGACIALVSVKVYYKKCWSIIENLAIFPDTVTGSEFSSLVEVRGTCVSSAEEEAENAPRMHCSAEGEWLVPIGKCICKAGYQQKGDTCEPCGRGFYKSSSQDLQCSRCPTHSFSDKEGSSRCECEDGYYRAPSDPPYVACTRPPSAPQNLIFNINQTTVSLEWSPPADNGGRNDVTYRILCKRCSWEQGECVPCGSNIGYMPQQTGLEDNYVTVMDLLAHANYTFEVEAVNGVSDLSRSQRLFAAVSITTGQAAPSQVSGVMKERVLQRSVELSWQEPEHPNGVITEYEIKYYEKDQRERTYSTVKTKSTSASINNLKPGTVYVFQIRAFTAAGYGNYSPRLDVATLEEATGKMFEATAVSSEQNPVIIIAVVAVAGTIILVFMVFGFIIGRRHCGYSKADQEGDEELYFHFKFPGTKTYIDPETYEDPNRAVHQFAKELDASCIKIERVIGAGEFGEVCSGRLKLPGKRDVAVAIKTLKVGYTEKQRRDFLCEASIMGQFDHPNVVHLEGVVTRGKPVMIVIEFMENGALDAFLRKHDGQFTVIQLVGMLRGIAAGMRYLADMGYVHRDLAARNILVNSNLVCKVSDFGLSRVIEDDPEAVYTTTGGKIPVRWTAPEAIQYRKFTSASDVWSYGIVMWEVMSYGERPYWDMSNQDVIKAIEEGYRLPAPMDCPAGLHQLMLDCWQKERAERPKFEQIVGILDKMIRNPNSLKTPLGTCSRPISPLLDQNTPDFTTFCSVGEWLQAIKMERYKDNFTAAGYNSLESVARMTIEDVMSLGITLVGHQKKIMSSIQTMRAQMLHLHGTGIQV
# [3] = molecular target: Ephrin type-A receptor 7 (Homo sapiens) (UniProt Q15375); settings: at 10 µM
# [4] = molecular target: T2, Ephrin type-A receptor 8 (Homo sapiens) (UniProt P29322); settings: at 1 µM
# T2 sequence (whole entry): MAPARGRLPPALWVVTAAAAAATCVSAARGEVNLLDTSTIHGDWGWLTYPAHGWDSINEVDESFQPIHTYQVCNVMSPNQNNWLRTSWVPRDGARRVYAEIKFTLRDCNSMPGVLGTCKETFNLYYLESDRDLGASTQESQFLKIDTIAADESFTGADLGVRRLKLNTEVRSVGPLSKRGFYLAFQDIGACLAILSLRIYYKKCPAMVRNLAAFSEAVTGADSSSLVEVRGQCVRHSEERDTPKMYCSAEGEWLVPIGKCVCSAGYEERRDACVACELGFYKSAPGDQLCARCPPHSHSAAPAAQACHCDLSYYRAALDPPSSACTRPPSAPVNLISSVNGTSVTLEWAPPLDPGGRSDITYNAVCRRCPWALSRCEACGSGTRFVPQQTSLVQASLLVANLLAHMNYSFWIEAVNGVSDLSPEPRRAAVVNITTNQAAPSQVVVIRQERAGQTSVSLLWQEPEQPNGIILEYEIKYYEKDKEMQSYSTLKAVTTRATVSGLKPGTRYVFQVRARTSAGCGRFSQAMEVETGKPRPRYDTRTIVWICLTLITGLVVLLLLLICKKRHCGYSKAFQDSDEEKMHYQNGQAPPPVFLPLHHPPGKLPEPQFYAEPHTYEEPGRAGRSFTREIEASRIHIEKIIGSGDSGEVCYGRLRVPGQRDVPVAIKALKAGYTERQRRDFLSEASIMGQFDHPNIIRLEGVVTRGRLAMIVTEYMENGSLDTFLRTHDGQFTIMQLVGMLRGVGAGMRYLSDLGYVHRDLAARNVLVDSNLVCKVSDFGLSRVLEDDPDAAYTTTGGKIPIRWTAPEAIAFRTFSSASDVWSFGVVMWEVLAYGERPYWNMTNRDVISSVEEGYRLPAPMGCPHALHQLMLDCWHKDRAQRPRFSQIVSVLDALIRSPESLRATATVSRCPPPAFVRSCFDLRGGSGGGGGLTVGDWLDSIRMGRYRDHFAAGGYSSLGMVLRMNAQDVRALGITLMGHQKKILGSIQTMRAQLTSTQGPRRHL
# [5] = molecular target: T2, Ephrin type-A receptor 8 (Homo sapiens); settings: at 10 µM
# [6] = molecular target: T3, Ephrin type-B receptor 1 (Homo sapiens) (UniProt P54762); settings: at 1 µM
# T3 sequence (whole entry): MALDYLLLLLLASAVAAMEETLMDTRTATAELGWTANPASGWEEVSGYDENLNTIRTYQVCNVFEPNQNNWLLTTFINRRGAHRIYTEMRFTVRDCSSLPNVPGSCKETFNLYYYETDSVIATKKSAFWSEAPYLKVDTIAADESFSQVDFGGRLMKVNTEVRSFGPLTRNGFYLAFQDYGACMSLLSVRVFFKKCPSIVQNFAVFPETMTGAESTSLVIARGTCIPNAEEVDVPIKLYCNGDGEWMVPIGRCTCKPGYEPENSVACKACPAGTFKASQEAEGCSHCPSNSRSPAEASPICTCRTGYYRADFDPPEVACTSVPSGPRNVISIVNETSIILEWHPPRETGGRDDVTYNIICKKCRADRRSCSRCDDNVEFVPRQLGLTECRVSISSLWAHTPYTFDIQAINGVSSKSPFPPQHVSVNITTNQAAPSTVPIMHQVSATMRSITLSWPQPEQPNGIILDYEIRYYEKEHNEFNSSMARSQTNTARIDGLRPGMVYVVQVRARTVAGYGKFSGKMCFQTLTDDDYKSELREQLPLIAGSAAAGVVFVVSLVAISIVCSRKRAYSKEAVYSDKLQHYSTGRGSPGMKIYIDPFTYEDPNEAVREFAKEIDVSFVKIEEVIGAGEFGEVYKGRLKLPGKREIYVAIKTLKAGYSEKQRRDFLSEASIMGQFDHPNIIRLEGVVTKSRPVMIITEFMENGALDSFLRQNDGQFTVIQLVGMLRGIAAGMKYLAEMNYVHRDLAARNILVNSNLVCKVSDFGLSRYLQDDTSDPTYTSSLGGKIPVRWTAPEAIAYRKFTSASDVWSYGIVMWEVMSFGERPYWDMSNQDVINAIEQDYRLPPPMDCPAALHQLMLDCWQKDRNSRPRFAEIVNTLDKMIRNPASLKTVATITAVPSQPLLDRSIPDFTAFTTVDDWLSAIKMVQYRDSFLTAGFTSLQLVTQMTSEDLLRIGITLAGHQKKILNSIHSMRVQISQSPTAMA
# [7] = molecular target: T4, Ephrin type-B receptor 4 (Homo sapiens) (UniProt P54760); settings: at 1 µM
# T4 sequence (whole entry): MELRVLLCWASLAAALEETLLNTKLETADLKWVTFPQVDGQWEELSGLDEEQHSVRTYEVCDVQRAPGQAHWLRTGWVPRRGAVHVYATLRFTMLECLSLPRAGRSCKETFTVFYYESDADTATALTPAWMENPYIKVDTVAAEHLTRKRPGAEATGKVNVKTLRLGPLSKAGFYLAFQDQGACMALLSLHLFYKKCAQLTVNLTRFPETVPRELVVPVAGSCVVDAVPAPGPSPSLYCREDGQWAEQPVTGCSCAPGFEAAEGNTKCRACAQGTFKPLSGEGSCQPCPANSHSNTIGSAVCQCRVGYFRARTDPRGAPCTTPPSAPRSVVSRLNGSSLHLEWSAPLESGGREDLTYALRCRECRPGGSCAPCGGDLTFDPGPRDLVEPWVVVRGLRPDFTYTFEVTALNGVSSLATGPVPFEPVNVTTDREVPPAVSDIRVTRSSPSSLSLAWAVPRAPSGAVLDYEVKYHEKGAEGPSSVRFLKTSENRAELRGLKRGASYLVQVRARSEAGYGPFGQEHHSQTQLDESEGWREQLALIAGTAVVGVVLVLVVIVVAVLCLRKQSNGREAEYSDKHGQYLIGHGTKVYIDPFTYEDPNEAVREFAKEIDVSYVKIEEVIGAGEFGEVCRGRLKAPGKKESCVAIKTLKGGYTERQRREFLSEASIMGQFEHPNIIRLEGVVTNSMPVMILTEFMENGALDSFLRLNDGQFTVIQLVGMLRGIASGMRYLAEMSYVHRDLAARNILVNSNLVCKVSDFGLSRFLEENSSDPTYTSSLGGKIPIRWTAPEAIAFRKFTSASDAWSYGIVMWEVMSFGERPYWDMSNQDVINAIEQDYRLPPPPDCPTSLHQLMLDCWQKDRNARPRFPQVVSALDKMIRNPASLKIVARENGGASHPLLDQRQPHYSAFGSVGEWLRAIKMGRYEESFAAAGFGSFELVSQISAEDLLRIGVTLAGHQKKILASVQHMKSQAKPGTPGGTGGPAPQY
# [8] = molecular target: T4, Ephrin type-B receptor 4 (Homo sapiens); settings: at 10 µM
# [9] = molecular target: Receptor tyrosine-protein kinase erbB-4 (Homo sapiens) (UniProt Q15303); settings: at 1 µM
# Sequence of Receptor tyrosine-protein kinase erbB-4 (Homo sapiens) (Q15303 whole entry): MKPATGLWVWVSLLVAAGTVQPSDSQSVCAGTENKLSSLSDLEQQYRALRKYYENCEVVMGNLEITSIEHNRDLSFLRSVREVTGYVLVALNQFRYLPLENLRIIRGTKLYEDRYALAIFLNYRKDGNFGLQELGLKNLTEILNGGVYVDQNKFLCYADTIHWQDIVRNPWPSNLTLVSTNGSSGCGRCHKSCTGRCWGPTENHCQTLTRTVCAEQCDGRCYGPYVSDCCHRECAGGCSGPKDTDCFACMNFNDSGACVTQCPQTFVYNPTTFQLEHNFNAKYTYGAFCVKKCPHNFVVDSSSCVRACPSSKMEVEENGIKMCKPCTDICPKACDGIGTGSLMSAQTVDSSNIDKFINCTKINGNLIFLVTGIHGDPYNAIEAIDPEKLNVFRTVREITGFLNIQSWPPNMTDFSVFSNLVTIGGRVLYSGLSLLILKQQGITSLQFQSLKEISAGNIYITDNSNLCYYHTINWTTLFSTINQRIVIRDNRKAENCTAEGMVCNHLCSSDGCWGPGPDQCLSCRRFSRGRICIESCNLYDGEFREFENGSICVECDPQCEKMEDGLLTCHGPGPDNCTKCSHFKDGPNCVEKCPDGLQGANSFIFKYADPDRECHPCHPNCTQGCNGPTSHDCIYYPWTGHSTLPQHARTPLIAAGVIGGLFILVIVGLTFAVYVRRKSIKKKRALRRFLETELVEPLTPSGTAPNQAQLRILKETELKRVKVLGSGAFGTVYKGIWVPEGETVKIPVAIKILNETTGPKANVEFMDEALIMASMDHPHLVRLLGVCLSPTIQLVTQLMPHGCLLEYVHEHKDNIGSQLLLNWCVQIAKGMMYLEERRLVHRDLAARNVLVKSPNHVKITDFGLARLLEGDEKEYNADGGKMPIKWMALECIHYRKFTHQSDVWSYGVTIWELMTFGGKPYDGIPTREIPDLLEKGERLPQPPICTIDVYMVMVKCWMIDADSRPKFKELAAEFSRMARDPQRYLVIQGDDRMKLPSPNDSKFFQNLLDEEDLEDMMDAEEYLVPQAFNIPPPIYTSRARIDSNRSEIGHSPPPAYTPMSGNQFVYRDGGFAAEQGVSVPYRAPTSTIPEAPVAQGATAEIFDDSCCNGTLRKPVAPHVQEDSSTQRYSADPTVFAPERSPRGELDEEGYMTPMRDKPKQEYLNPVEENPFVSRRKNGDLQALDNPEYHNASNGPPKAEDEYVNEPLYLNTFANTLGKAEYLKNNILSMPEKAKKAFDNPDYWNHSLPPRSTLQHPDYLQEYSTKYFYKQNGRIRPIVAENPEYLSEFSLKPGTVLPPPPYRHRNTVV
# [10] = molecular target: Receptor tyrosine-protein kinase erbB-4 (Homo sapiens) (UniProt Q15303); settings: at 10 µM
# [11] = molecular target: Focal adhesion kinase 1 (Homo sapiens) (UniProt Q05397); settings: at 1 µM
# Sequence of Focal adhesion kinase 1 (Homo sapiens) (Q05397 2-1052 limits assumed): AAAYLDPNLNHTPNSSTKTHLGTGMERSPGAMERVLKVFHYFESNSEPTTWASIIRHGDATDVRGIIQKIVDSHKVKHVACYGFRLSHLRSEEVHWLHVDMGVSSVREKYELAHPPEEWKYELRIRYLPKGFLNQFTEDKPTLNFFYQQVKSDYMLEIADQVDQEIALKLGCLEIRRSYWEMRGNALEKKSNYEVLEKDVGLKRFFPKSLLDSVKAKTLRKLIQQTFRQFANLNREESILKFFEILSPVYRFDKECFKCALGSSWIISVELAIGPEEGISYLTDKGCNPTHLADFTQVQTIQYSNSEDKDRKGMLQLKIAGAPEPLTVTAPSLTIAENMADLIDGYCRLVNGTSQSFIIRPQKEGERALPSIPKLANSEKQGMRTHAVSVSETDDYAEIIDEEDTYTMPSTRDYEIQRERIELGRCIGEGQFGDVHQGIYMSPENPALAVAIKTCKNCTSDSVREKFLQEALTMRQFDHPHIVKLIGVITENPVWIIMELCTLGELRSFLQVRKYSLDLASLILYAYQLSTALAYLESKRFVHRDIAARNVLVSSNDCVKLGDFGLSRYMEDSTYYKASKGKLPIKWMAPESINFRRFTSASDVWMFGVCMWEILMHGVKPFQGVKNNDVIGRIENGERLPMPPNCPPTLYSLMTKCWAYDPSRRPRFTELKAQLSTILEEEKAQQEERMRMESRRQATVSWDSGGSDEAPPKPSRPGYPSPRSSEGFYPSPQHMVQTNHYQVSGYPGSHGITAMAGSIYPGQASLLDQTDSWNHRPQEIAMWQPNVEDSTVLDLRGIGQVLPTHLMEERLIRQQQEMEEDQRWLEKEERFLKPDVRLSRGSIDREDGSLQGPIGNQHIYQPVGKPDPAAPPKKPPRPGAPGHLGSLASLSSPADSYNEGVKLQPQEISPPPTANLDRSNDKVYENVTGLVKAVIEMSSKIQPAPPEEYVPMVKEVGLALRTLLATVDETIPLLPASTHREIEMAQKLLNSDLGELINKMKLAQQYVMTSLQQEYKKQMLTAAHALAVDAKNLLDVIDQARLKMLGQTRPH
# [12] = molecular target: Ephrin type-A receptor 5 (Homo sapiens) (UniProt P54756); settings: at 10 µM
# Sequence of Ephrin type-A receptor 5 (Homo sapiens) (P54756 whole entry): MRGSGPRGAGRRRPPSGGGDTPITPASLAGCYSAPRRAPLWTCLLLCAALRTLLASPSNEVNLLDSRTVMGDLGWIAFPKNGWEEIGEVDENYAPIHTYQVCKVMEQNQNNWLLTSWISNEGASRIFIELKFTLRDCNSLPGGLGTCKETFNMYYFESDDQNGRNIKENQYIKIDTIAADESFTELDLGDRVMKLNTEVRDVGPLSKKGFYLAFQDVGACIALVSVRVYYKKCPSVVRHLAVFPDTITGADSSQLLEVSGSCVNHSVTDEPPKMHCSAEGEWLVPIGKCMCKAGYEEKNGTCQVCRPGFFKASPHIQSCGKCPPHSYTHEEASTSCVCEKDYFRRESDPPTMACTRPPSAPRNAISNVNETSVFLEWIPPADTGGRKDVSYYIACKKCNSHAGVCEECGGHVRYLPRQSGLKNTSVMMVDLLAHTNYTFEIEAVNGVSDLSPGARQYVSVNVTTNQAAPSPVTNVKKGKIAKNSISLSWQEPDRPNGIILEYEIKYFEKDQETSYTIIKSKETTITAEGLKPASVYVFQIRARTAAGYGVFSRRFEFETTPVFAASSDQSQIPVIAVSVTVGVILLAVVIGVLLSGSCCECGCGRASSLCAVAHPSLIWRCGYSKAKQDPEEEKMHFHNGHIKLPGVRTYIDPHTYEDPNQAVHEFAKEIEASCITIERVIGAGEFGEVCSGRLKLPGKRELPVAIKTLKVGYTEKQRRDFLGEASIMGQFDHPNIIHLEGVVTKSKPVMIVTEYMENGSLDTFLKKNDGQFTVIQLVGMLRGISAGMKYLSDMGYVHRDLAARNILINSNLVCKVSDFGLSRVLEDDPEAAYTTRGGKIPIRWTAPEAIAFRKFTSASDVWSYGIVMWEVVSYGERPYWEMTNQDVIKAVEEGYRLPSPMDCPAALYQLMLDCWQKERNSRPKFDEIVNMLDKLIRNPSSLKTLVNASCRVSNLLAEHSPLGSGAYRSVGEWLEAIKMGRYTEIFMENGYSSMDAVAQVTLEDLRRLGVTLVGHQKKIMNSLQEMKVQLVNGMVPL
# [13] = molecular target: T5, Ephrin type-B receptor 2 (Homo sapiens) (UniProt P29323); settings: at 10 µM
# T5 sequence (whole entry): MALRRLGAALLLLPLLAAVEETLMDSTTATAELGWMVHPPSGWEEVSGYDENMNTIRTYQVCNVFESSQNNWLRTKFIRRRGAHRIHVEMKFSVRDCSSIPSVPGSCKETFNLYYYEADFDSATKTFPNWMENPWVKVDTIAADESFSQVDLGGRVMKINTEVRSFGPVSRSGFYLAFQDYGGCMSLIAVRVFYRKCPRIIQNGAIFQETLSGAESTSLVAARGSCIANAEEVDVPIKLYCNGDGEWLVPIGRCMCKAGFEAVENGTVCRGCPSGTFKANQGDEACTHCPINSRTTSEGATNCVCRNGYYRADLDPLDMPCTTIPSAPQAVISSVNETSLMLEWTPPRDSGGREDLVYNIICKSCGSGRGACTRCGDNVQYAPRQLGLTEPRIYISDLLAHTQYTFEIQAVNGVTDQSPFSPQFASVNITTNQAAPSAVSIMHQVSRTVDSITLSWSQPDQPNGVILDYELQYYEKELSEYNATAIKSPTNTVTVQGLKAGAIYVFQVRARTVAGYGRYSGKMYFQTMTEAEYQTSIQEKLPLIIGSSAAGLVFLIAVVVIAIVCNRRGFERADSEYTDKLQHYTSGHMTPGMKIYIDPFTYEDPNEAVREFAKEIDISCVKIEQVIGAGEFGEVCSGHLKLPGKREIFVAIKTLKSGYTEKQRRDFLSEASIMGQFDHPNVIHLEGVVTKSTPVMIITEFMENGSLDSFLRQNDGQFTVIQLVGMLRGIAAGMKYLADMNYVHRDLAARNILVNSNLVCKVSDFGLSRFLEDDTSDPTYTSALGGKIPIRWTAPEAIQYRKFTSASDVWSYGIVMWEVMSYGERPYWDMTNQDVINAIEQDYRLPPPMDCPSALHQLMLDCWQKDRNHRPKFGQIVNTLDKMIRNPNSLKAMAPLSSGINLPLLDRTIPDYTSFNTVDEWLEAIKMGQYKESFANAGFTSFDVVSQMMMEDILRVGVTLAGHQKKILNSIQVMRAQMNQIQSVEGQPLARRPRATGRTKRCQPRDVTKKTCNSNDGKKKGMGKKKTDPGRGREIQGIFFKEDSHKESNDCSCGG
Compound,residual activity [1] [%],residual activity [2] [%],residual activity [3] [%],residual activity [4] [%],residual activity [5] [%],residual activity [6] [%],residual activity [7] [%],residual activity [8] [%],residual activity [9] [%],residual activity [10] [%],residual activity [11] [%],residual activity [12] [%],residual activity [13] [%]
Cn1sc(=O)n(Cc2ccccc2)c1=O,86,86,86,87,84,90,87,80,87,98,95,–,–
Fc1ccc(-c2nc3n(c2-c2ccncc2)CCS3)cc1,90,99,84,97,70,–,–,–,–,–,–,89,91
